Records with an inconclusive call do not appear. Active and inactive are the calls of the source. Unless noted, the call rests on the fitted dose curve.
Assays:
[1] = Cell Viability - BJ (AID 421); conditions: BJ fibroblast viability, qHTS;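 further: potency means the concentration at half of the fitted maximal effect; cells exposed to compound for 40 hours at 37 °C before readout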
Procedure, shortened: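 Cytotoxicity in human BJ foreskin fibroblasts is scored as loss of cellular ATP after a 40-hour exposure, measured by luciferase luminescence. Controls are DMSO and 100 uM tamoxifen.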

[2] = Cell Viability - Jurkat (AID 426;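 active means dose-dependent loss of cell ATP signal giving a full or clear fitted curve, ranked by lower potency value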; further: potency means the concentration at half of the fitted maximal effect); conditions: qHTS
Procedure, shortened: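 qHTS, 1536-well; Jurkat E6-1, 5000 cells/well, complete medium; cpd 40 hr, 37 °C; CellTiter-Glo 20 min RT; luminescence. AC50 by Hill fit.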

[3] = Cell Viability - Hek293 (AID 427;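 active means compounds whose dose-response curve shows a full or clear partial loss of cell viability, called from curve shape rather than a numeric limit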;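 further: potency means the concentration at half of the fitted maximal effect; cells exposed to compound for 40 hours at 37 °C before reading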); conditions: qHTS
Procedure, shortened: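 qHTS, human embryonic kidney (adenovirus-transformed) cells; 40 hr cpd, 37 °C; CellTiter-Glo ATP luminescence. Norm: DMSO = 0, 100 uM tamoxifen = 100% inhibition. Hill-fit AC50.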

[4] = Cell Viability - HepG2 (AID 433); conditions: qHTS;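 further: potency means the concentration at half of the fitted maximal effect; potency for ATP loss meaning cytotoxicity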
Procedure, shortened: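 HepG2 cells, 1500 per well, treated 40 hr at 37 °C in complete medium; viability from intracellular ATP by CellTiter-Glo luminescence. Normalized to DMSO and 100 uM tamoxifen; AC50 from Hill fit of qHTS concentration-response.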

[5] = Cell Viability - MRC5 (AID 434); conditions: MRC5 lung fibroblast viability, qHTS;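 further: potency means the concentration at half of the fitted maximal effect; potency reflects cytotoxicity seen as loss of intracellular ATP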
Procedure, shortened: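 qHTS cytotoxicity in human lung fibroblast MRC5 cells; 40 hr treatment, 37 °C; cellular ATP by luciferase luminescence; DMSO = 0%, 100 uM tamoxifen = 100% inhibition; Hill-fit AC50.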

[6] = Cell Viability - SK-N-SH (AID 435); conditions: SK-N-SH neuroblastoma cell viability qHTS;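 further: potency means the concentration at half of the fitted maximal effect; compound exposure lasted 40 h at 37 °C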
Procedure, shortened: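 SK-N-SH neuroblastoma cells (1500/well) treated 40 h at 37 °C in complete medium; viability read as cellular ATP by CellTiter-Glo luminescence. Normalized to DMSO and 100 uM tamoxifen; AC50 from Hill fits of qHTS concentration-response.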

[7] = target: Mitogen-activated protein kinase 10 (Mus musculus) (UniProt Q61831); experiment: JNK3 AlphaScreen Assay (AID 530; active means well fitted curve in either direction with a large enough effect, not every such curve was filed as active;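 further: kinase came from lysate of stimulated human HepG2 cells; signal reports phosphorylation of biotinylated GST-cJun 1-79 at Ser73 with 10 µM ATP; on the % scale 0 is the no-effect control and ±100 the full control effect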); conditions: JNK3 lysate, c-Jun phosphorylation; series mostly up to 57.1 µM
Procedure, shortened: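 Compound titrations were preincubated 15 minutes at room temperature with substrate, antibody and pre-activated JNK3-containing HepG2 lysate. Reactions were started with 10 uM ATP and stopped with EDTA-containing bead buffer for AlphaScreen detection.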

[8] = Cell Viability - N2a (AID 540; active means well fitted curve in the direction sought with a large enough effect; an effect the other way counts as inactive or inconclusive;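 further: plate controls were DMSO alone for no effect and tamoxifen control for full effect; nearly all actives have a fitted effect of over 45% in size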); conditions: N2a mouse neuroblastoma cell viability; activity change, negative = cytotoxicity: at 92.2 µM (top of the series)
Procedure, shortened: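 Luminescent ATP signal (CellTiter-Glo, 20 min at room temperature) served as the viability read-out after N2a cells were treated with compounds for 40 hours at 37 °C. Concentration-response data were fitted to the Hill equation for AC50.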

[9] = Cell Viability - NIH 3T3 (AID 541; active means well fitted curve in the direction sought with a large enough effect; an effect the other way counts as inactive or inconclusive;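 further: plate controls were DMSO alone for no effect and tamoxifen positive control for full effect; nearly all actives have a fitted effect of over 25% in size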); conditions: NIH 3T3 cell viability, qHTS; activity change, negative = cytotoxicity: at 92.2 µM (top of the series)
Procedure, shortened: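 Luminescent ATP signal (CellTiter-Glo) served as the viability read-out after NIH 3T3 cells were exposed to compounds over a concentration range for 40 hr at 37 °C. Hill-equation modelling of concentration-response data gave AC50.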

[10] = Cell Viability - HUV-EC-C (AID 542; active means well fitted curve in the direction sought with a large enough effect; an effect the other way counts as inactive or inconclusive; further: on the % scale 0 is the no-effect control and ±100 the full control effect; nearly all actives have a fitted effect of over 35% in size); conditions: HUV-EC-C endothelial cell viability, qHTS; series mostly up to 92.2 µM
Procedure, shortened: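 qHTS cytotoxicity: HUV-EC-C, 1000 cells/well, 5 hr settle, compound 40 hr 37 °C, CellTiter-Glo, luminescence. AC50 via Hill equation.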

Cc1ccccc1C(N)=O
inactive: Potency [1] > 92 µM | Potency [2] > 92 µM | Potency [3] > 92 µM | Potency [4] > 92 µM | Potency [5] > 92 µM | Potency [6] > 92 µM | outcome [7] | activity change, negative = cytotoxicity [8] -9.85% | Potency [9] | Potency [10]

CC(O)COC(C)(C)C (stereo not given)
inactive: Potency [1] > 92 µM | Potency [2] > 92 µM | Potency [3] > 92 µM | Potency [4] > 92 µM | Potency [5] > 92 µM | Potency [6] > 92 µM | outcome [7] | activity change, negative = cytotoxicity [8] 1.08% | Potency [9] | Potency [10]

Cc1ccc(Cl)cc1
inactive: Potency [1] > 92 µM | Potency [2] > 92 µM | Potency [3] > 92 µM | Potency [4] > 92 µM | Potency [5] > 92 µM | Potency [6] > 92 µM | outcome [7] | activity change, negative = cytotoxicity [8] 1.61% | Potency [9] | Potency [10]

O=C1C=CCCC1
inactive: Potency [1] > 92 µM | Potency [2] > 92 µM | Potency [3] > 92 µM | Potency [4] > 92 µM | Potency [5] > 92 µM | Potency [6] > 92 µM | outcome [7] | activity change, negative = cytotoxicity [8] 3.2% | Potency [9] | Potency [10]

Oc1cccc(Nc2ccccc2)c1
inactive: Potency [1] > 92 µM | Potency [2] > 92 µM | Potency [3] > 92 µM | Potency [4] > 92 µM | Potency [5] > 92 µM | Potency [6] > 92 µM | outcome [7] | activity change, negative = cytotoxicity [8] -16.5% | Potency [9] | Potency [10]

C=CCCC
inactive: Potency [1] > 92 µM | Potency [2] > 92 µM | Potency [3] > 92 µM | Potency [4] > 92 µM | Potency [5] > 92 µM | Potency [6] > 92 µM | outcome [7] | activity change, negative = cytotoxicity [8] 1.78% | Potency [9] | Potency [10]

Cc1ccc(N(C)C)cc1
inactive: Potency [1] > 92 µM | Potency [2] > 92 µM | Potency [3] > 92 µM | Potency [4] > 92 µM | Potency [5] > 92 µM | Potency [6] > 92 µM | outcome [7] | activity change, negative = cytotoxicity [8] -13.1% | Potency [9] | Potency [10]

Cc1cc(C(=O)O)ccc1[N+](=O)[O-]
inactive: Potency [1] > 92 µM | Potency [2] > 92 µM | Potency [3] > 92 µM | Potency [4] > 92 µM | Potency [5] > 92 µM | Potency [6] > 92 µM | outcome [7] | activity change, negative = cytotoxicity [8] 4.23% | Potency [9] | Potency [10]

C1CCOC1
inactive: Potency [1] > 92 µM | Potency [2] > 92 µM | Potency [3] > 92 µM | Potency [4] > 92 µM | Potency [5] > 92 µM | Potency [6] > 92 µM | outcome [7] | activity change, negative = cytotoxicity [8] 3.61% | Potency [9] | Potency [10]

Cc1ccc(C)c(O)c1
inactive: Potency [1] > 92 µM | Potency [2] > 92 µM | Potency [3] > 92 µM | Potency [4] > 92 µM | Potency [5] > 92 µM | Potency [6] > 92 µM | outcome [7] | activity change, negative = cytotoxicity [8] 3.3% | Potency [9] | Potency [10]

O=[N+]([O-])c1cccc(Cl)c1
inactive: Potency [1] > 92 µM | Potency [2] > 92 µM | Potency [3] > 92 µM | Potency [4] > 92 µM | Potency [5] > 92 µM | Potency [6] > 92 µM | outcome [7] | activity change, negative = cytotoxicity [8] -8.23% | Potency [9] | Potency [10]

C=CCOC(=O)COCCC(C)C
inactive: Potency [1] > 92 µM | Potency [2] > 92 µM | Potency [3] > 92 µM | Potency [4] > 92 µM | Potency [5] > 92 µM | Potency [6] > 92 µM | outcome [7] | activity change, negative = cytotoxicity [8] -4.01% | Potency [9] | Potency [10]

BrC(Br)C(Br)Br
inactive: Potency [1] > 92 µM | Potency [2] > 92 µM | Potency [3] > 92 µM | Potency [4] > 92 µM | Potency [5] > 92 µM | Potency [6] > 92 µM | outcome [7] | activity change, negative = cytotoxicity [8] 7.56% | Potency [9] | Potency [10]

COc1cccc2sc(N)nc12
inactive: Potency [1] > 92 µM | Potency [2] > 92 µM | Potency [3] > 92 µM | Potency [4] > 92 µM | Potency [5] > 92 µM | Potency [6] > 92 µM | outcome [7] | activity change, negative = cytotoxicity [8] -10.1% | Potency [9] | Potency [10]

CCC(C)(C)OC
inactive: Potency [1] > 92 µM | Potency [2] > 92 µM | Potency [3] > 92 µM | Potency [4] > 92 µM | Potency [5] > 92 µM | Potency [6] > 92 µM | outcome [7] | activity change, negative = cytotoxicity [8] -20.8% | Potency [9] | Potency [10]

Source: PubChem BioAssay (NCATS)
